Structures are written as SMILES. Results filed as inconclusive are left out. Where a call stands in place of a potency, no number is given. Some compounds were tested as several samples or in several runs, with calls that do not always agree. Activity calls are given as the source filed them. The call rests on the fitted dose curve; in most records, active means well fitted cell-killing curve with a large enough effect in the repeat runs; inconclusive means weak or mixed curves; inactive means flat fitted curve, though single readings scatter.

This is an account of results in PubChem BioAssay (Tox21).
Potency means the concentration at half of the fitted maximal effect.

A short description of this test: qHTS RealTime-Glo MT Cell Viability Assay in HepG2 cells - 16 hour (AID 1224885). Further: nearly all actives have a fitted effect of over 50% in size. The following applies: RealTime-Glo luminescence; series mostly up to 76.8 µM; activity change, negative = cytotoxic: at the top concentration. From the text:
U.S. Tox21 Program National Center for Advancing Translational Sciences [NCATS] NIH Chemical Genomics Center [NCGC] U.S. Environmental Protection Agency [EPA] National Institutes of Environmental Health Sciences [NIEHS] National Toxicology Program [NTP] U.S. Food and Drug Administration [FDA] Tox21 Assay Overview: Measure of cell viability is critical in the cell-base assay. Analysis of cell viability is necessary for the characterization of cell responses to cytotoxic drugs and environmental stress. A RealTime-Glo MT Cell Viability Assay to monitor cell viability in real time of continues cell culture during 40 hours of compound treatment was used to screen Tox21 10K library compounds in HepG2 cells. The RealTime-Glo MT Cell Viability Assay is a nonlytic, homogeneous, bioluminescent method to measure cell viability in real time using a simple, plate-based method. The assay involves adding NanoLuc luciferase and a cell-permeant prosubstrate to cells in culture. Viable cells reduce the proprietary prosubstrate to generate a substrate for NanoLuc luciferase. This substrate diffuses from cells into the surrounding culture medium, where it is rapidly used by the NanoLuc Enzyme to produce a luminescent signal. The signal correlates with the number of viable cells, making the assay well suited for cytotoxicity studies.
Tox21 Assay Protocol Summary: The mixture of HepG2 cell suspension and reagents were dispensed at 600cells/6 ul/well in 1536-well tissue culture treated black solid bottom plates using a Multidrop dispenser. After the assay plates were incubated at a 37 C/5% CO2 incubator for 5 hours, 23 nL of compounds dissolved in DMSO, positive and negative controls was transferred to the assay plate by a pintool work station. The plates were incubated at 37 C for 40 hours. The luminescence intensity were measured at 0h, 8h, 16h, 24h, 32h and 40h time points using ViewLux plate reader during compound treatment.
(In general: qHTS replaces the single test concentration by a dilution series.)
Turning to `CN(C)C(=O)Nc1ccc(Cl)c(Cl)c1`, the Potency result is “inactive”.

`O=c1[nH]cc(F)c(=O)[nH]1`: the Potency entry is “inactive”.

For the compound `COc1ccc2c(c1)c(CC(=O)O)c(C)n2C(=O)c1ccc(Cl)cc1`, the Potency entry is “inactive”.

`O=S1(=O)OC(c2ccc(O)cc2)(c2ccc(O)cc2)c2ccccc21`: the Potency was 49 µM (active) and inactive.

Take `CC(=O)Nc1c(I)c(NC(C)=O)c(I)c(C(=O)O)c1I`: the Potency entry was “inactive”.

In the case of `CCN(Cc1c(F)cccc1Cl)c1c([N+](=O)[O-])cc(C(F)(F)F)cc1[N+](=O)[O-]`, the “activity change, negative = cytotoxic” value is -23.5% (inactive).

For the compound `CC(C)NCC(O)c1ccc(O)c(O)c1` (stereo not given), the Potency result was “inactive”.

With `CN(C)CCOC(c1ccccc1)c1ccccc1`, the Potency entry was “inactive”.

`C1=CC2C3C=CC(C3)C2C1` (stereo not given): the “activity change, negative = cytotoxic” value is 5.81% (inactive).

As to `CCN(CC)C(=O)c1cccc(C)c1`, the Potency entry is “inactive”.

On to `NC(CO)(CO)CO`, for which the Potency result is “inactive”.

As to `COc1ccc(C(Cl)=C(c2ccc(OC)cc2)c2ccc(OC)cc2)cc1`, the Potency entry was “inactive”.

On to `Cc1cn([C@H]2C=C[C@@H](CO)O2)c(=O)[nH]c1=O`, for which the Potency entry was “inactive”.

For the compound `Oc1ccccc1`, the Potency entry is “inactive”.

As to `CCCCC1(COC(=O)CCC(=O)O)C(=O)N(c2ccccc2)N(c2ccccc2)C1=O`, the Potency result was “inactive”.

As for `C=CCc1ccc(O)c(OC)c1`, the Potency entry is “inactive”.

In the case of `NC(=O)c1cccnc1`, the Potency entry is “inactive”.

`Cc1ncc([N+](=O)[O-])n1C`: the Potency result was “inactive”.

As to `CCCCCCc1ccc(O)cc1O`, the Potency entry is “inactive”.

On to `O=C1NS(=O)(=O)c2ccccc21`, for which the Potency entry is “inactive”.

As to `O=C1NC(=O)C(c2ccccc2)(c2ccccc2)N1`, the Potency entry is “inactive”.

In the case of `CCCc1cc(=O)[nH]c(=S)[nH]1`, the Potency result is “inactive”.

`Cc1c(C(=O)O)c(O)cc2c1C(=O)c1c(O)c([C@@H]3O[C@H](CO)[C@@H](O)[C@H](O)[C@H]3O)c(O)c(O)c1C2=O`: the Potency entry was “inactive”.

Consider `F[B-](F)(F)F`, for which the Potency entry is “inactive”.

Turning to `Nc1ccc(S(N)(=O)=O)cc1`, the Potency entry is “inactive”.

For `CN(C)C(=S)SC(=S)N(C)C`, the Potency was 2.75 µM (active).

In the case of `CCCCC(CC)C(=O)O` (stereo not given), the Potency result is “inactive”.

With `Cc1cc(C)nc(NS(=O)(=O)c2ccc(N)cc2)n1`, the Potency entry is “inactive”.

As to `O=C(O)c1ccccc1`, the Potency result was “inactive”.

For `CC(=O)C(=O)O`, the Potency result was “inactive”.

Take `CS(=O)(=O)OCCCCOS(C)(=O)=O`: the Potency entry was “inactive”.

Regarding `CCOC(N)=O`, the Potency entry is “inactive”.

`CCCCOC(=O)c1ccc(O)cc1`: the Potency result is “inactive”.

As for `CN(N=O)C(=O)N[C@@H]1[C@@H](O)[C@H](O)[C@@H](CO)O[C@@H]1O`, the Potency entry is “inactive”.

With `Nc1ccc2c(c1)CN1C(=O)c3ccccc3C1=N2`, the activity change, negative = cytotoxic was -5.66% [at 15.8 µM] (inactive).

Take `CC(C)C(=O)Nc1ccc([N+](=O)[O-])c(C(F)(F)F)c1`: the Potency result was “inactive”.

As for `CC12CCC(CC1)C(C)(C)O2`, the Potency result is “inactive”.

For the compound `Cc1ncc([N+](=O)[O-])n1CCO`, the Potency entry was “inactive”.

Consider `C1CCC(C(CC2CCCCN2)C2CCCCC2)CC1` (stereo not given), for which the Potency is 8.49 µM (active).

`CCOc1ccc(NC(C)=O)cc1`: the Potency result is “inactive”.
